Reference: PubChem BioAssay AID1942 (Johns Hopkins Ion Channel Center, 2009)
Among all 2,400 compounds or so, about 580 (24%) were called active. These entries were drawn from the full list. Unmarked numbers belong to inactive results.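 How the source made its calls: active means activity change at or above the mean plus 3 SD of buffer wells without dofetilide, per plate; inactive means the rest.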

target: Potassium voltage-gated channel subfamily KQT member 2 (Rattus norvegicus) (UniProt O88943); assay: KCNQ2 potentiation in CHO cells – cell-based, FluxOR thallium flux, counter-screen for hERG block protector project, confirmation (AID 1942); conditions: FluxOR thallium flux fluorescence, at 10 µM, stronger effect = higher value;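 further: normalized value minus buffer-control mean plus three SD of buffer wells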
Sequence (O88943 whole entry, looked up): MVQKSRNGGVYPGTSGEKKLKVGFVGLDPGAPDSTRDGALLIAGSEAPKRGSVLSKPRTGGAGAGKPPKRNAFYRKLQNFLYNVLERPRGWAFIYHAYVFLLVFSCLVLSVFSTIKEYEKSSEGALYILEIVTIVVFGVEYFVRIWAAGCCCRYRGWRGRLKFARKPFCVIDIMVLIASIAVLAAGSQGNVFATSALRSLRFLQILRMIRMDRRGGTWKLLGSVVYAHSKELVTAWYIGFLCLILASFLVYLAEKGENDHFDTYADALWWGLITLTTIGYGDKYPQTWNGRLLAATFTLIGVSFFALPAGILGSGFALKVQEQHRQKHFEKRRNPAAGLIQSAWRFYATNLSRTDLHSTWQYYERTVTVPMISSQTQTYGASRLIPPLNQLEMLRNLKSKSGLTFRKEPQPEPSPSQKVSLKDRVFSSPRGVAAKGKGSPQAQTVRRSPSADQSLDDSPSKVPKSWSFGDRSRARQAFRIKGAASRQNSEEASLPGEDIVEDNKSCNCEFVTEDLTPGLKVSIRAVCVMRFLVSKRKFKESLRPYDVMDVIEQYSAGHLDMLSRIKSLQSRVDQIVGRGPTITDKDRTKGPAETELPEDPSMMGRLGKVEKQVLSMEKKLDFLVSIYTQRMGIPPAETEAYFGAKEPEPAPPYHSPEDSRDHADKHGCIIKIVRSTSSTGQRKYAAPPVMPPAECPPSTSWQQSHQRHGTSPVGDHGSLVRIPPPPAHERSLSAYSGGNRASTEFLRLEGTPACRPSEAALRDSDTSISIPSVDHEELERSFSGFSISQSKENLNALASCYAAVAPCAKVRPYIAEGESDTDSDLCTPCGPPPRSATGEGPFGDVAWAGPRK

SMILES | activity change, less the hit threshold
Cc1ccc(-c2cccc(C3CC=CC4C3C(=O)N(Cc3ccccc3)C4c3ccc4ccccc4c3)c2)cc1 (stereo unspecified) | -15.4%
C=CCn1c(SCc2ccc(C(=O)O)cc2)nc2sc(C)c(C)c2c1=O | 46.6% (active)
Cc1cccc(/C=N/Nc2ccc3ccccc3n2)c1 | -14.1%
Fc1ccccc1-c1n[nH]c(=S)n1C1CC1 | -17.8%
Cc1[nH]n(-c2ccccc2)c(=O)c1N=Nc1ccc(C(N)=O)cc1 | -25.6%
O=c1[nH]c2ccccc2nc1C(F)(F)C(F)F | -16.2%
Cc1ccc(C(=O)NNC(=S)NC(=O)c2ccc(Cl)cc2)cc1 | -28.7%
CC1Cc2ccccc2N1C(=S)NC(=O)c1cccc(Br)c1 (stereo unspecified) | 121% (active)
CC(NC(=O)CCNC(=O)c1ccco1)c1ccc(F)cc1 (stereo unspecified) | -12.9%
COC(=O)c1ccc(CSc2ncnc3sc(C)c(C)c23)o1 | -6.5%
C=C(C)CNC(=S)Nc1nc2c(cc1C(=O)OCC)CCCC2 | -9.5%
COc1cccc(CN=c2c([N+](=O)[O-])nn(-c3ccccc3C)n2O)c1 | -19.6%
O=C(CSc1nc2cc(Cl)ccc2s1)c1cc2ccccc2o1 | -2%
CC1CCc2c(sc(NS(=O)(=O)c3ccccc3)c2C(=O)OC(C)C)C1 (stereo unspecified) | 8.2% (active)
Cc1ccccc1-n1c(SCC(=O)N(C)C2CCS(=O)(=O)C2)nnc1-c1ccncc1 (stereo unspecified) | -7.7%
O=C(CSc1ncnc2c1cnn2-c1ccc(Cl)cc1)NCc1ccc2c(c1)OCO2 | -11.1%
Cc1nn(C)c(C(=O)NC(=S)Nc2ccccc2Br)c1Cl | 11.8% (active)
S=C(Nc1ccc(Cl)cc1)c1nc2ccccc2s1 | 7.4% (active)
Cc1ccc(C(C#N)c2ccc3c(C(F)(F)F)cc(C(F)(F)F)nc3n2)cc1 (stereo unspecified) | -5.9%
CCc1ccccc1N(CC(=O)NC(C)c1ccccc1)S(C)(=O)=O (stereo unspecified) | -20.5%
O=C(Nc1ccc(NC(=O)C2CC2)nc1)c1cccs1 | -16.2%
Oc1c(N=Nc2ccccn2)ccc2ccccc12 | 7.7% (active)
O=C(NC(=S)Nc1ncc(Br)cc1Br)c1ccccc1 | -0.7%
Cc1nn(CCC(=O)NNC(=S)Nc2ccc(F)cc2)c(C)c1[N+](=O)[O-] | -18.9%
CCCCC(=O)Nc1ccc(NCc2ccc(C)s2)cc1 | 42.5% (active)
O=C(O)Cn1cc(CN2CCOCC2)c2ccccc21 | -20.4%

SMILES | activity change, less the hit threshold
COc1cc(C(=O)NCCNc2nc3cc(C)ccc3cc2C#N)cc(OC)c1OC | -18.4%
CSc1ccc(C2NN=C(c3ccccc3)S2)cc1 (stereo unspecified) | -15.8%
O=C(NC(=S)N1CCN(c2ccccc2)CC1)c1ccccc1 | 11.4% (active)
O=C(NC(=S)N1CCCc2ccccc21)c1ccc([N+](=O)[O-])cc1 | 15.1% (active)
CCOC(=O)c1[nH]c(=O)[nH]c1COC(=O)c1cc2ccccc2o1 | -20.5%
CC(=O)Nc1ccccc1C(=O)C(=O)Nc1ccccc1 | -23.5%
CCCNC(=O)CN1C(=O)NC(Cc2c[nH]c3ccccc23)C1=O (stereo unspecified) | -17.5%
NC(=O)CSc1nc2ccccc2c(=O)n1CCc1ccccc1 | -15.2%
COc1ccc2nc(N3CCCCC3)c(/C=C3\SC(=S)NC3=O)cc2c1 | -17.9%
O=c1c2cc(Br)ccc2nc(-c2ccccc2)n1O | 36.9% (active)
O=C(CNC(=S)NC(=O)c1ccc(Br)o1)c1ccccc1 | -11.7%
COc1ccc(C(=O)NN/C(C)=C/C(=O)c2ccccc2)cc1 | -25.7%
CCCCCOCC1CC(C/C(C)=N/Nc2nc(-c3ccccc3)cs2)C(=O)O1 (stereo unspecified) | -18.7%
O=C1C(=O)N(CCN2CCOCC2)C(c2cccnc2)/C1=C(/O)c1ccc(Cl)cc1 (stereo unspecified) | -17.6%
COc1ccc(OC)c(NC(=O)C(=O)NNC(=O)c2cccs2)c1 | -6.1%
CN1C(=O)c2ccc(C(=O)NCc3ccccc3)cc2C1=O | -20.8%
Cc1oc(-c2cccs2)nc1CN1CCC(C(=O)N2CCCC2)CC1 | -17.4%
CCC(C)N(C(=O)CSc1nnc(NC(C)C)s1)C1CCS(=O)(=O)C1 (stereo unspecified) | -15.4%
CON/C=N/C(=S)Nc1ncc(C(F)(F)F)cc1Cl | 29.7% (active)
O=C(c1cncc(Br)c1)N1CCc2ccccc2C1 | -24.3%
O=C(N/N=C1/C(=O)c2cccc3cccc1c23)c1ccc(Cl)cc1 | 73.4% (active)
CCCOc1ccc(-c2c(C(=O)N/N=C/c3ccccc3OCC)nnn2-c2nonc2N)cc1 | -19.7%
Cc1ccc(C(=O)Sc2cccccc2=O)cc1 | 78.4% (active)
CCN(CC)C(=S)NC(=O)c1ccc(F)cc1 | -10.2%
C/C(Cl)=C\Cn1c(O)c(N=NC(N)=S)c2cc(Br)ccc21 | 16.1% (active)
